Data as given in PubChem BioAssay (NCI).
The panel holds about 83,000 compounds, 20% with a hit somewhere; the sample as a whole holds those more often.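 Testing used 96-well plates and a 48-hour single-concentration exposure. Example: -40 means 40% of the starting cells died.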 Active and inactive are the calls of the source. The calls were made as follows: active = growth percent below 10; inactive = the rest.

Experiments:
Test in all cases: NCI-60 one-dose screen, 48 h (100 = growth as untreated, 0 = no growth, -100 = all killed)
Conditions in all cases: 10 µM unless noted
NCI-H23 lung = system: NCI-H23 lung
NCI-H226 lung = system: NCI-H226 lung
NCI-H322M lung = system: NCI-H322M lung
HOP-62 NSCLC = system: HOP-62 NSCLC
NCI-H460 lung = system: NCI-H460 lung
HOP-92 NSCLC = system: HOP-92 NSCLC
NCI-H522 lung = system: NCI-H522 lung
A549/ATCC NSCLC = system: A549/ATCC NSCLC
786-0 renal = system: 786-0 renal
COLO 205 colon = system: COLO 205 colon
DU-145 prostate = system: DU-145 prostate
K-562 leukemia = system: K-562 leukemia
MALME-3M melanoma = system: MALME-3M melanoma
MDA-MB-231 breast = system: MDA-MB-231 breast
RXF 393 renal = system: RXF 393 renal
SF-268 CNS = system: SF-268 CNS
SF-295 CNS = system: SF-295 CNS
SF-539 CNS = system: SF-539 CNS
UACC-257 melanoma = system: UACC-257 melanoma
M14 melanoma = system: M14 melanoma

Measured: growth

O=C(/C=C/C12c3ccccc3C(c3ccccc31)C1C(=O)NC(=O)C12)c1ccc(I)cc1 (stereo not given)
inactive: NCI-H23 lung 59.3% | NCI-H226 lung 88.8% | NCI-H322M lung 65.1% | HOP-62 NSCLC 69.3% | NCI-H460 lung 44.8% | HOP-92 NSCLC 63.7% | NCI-H522 lung 55% | A549/ATCC NSCLC 71.9% | 786-0 renal 64.6% | COLO 205 colon 78.8% | DU-145 prostate 43.2% | K-562 leukemia 24.8% | MALME-3M melanoma 86.1% | MDA-MB-231 breast 64% | RXF 393 renal 46% | SF-268 CNS 49.8% | SF-295 CNS 78.5% | SF-539 CNS 83.3% | UACC-257 melanoma 60.5% | M14 melanoma 74%

O=C(NC1CCC(Br)CC1)C1CCCC(S(=O)(=O)NC2CCCCC2)C1 (stereo not given)
active: NCI-H23 lung -3.95% [25 µM] | HOP-92 NSCLC -15.2% [25 µM] | NCI-H522 lung -3.79% [25 µM] | K-562 leukemia 8.64% [25 µM] | SF-295 CNS -4.06% [25 µM] | UACC-257 melanoma -6.91% [25 µM]
inactive: NCI-H226 lung 19.7% [25 µM] | NCI-H322M lung 41.9% [25 µM] | HOP-62 NSCLC 13.8% [25 µM] | NCI-H460 lung 14.1% [25 µM] | A549/ATCC NSCLC 10.4% [25 µM] | 786-0 renal 36% [25 µM] | COLO 205 colon 13% [25 µM] | DU-145 prostate 29.9% [25 µM] | MALME-3M melanoma 19.5% [25 µM] | MDA-MB-231 breast 36.1% [25 µM] | RXF 393 renal 37.2% [25 µM] | SF-268 CNS 20.8% [25 µM] | SF-539 CNS 28.8% [25 µM] | M14 melanoma 22.1% [25 µM]

COc1cc2c(cc1OCCCN1CCN(C(=S)SCCC(C#N)(c3ccccc3)c3ccccc3)CC1)N=C[C@@H]1CCCN1C2=O
active: NCI-H23 lung -46.7% | NCI-H226 lung -55.8% | NCI-H322M lung -62.2% | HOP-62 NSCLC 1.76% | NCI-H460 lung -80.3% | HOP-92 NSCLC -71% | NCI-H522 lung -48.3% | A549/ATCC NSCLC -3.55% | 786-0 renal -94.9% | COLO 205 colon -69.5% | DU-145 prostate -100% | K-562 leukemia -5.69% | MALME-3M melanoma -89.3% | MDA-MB-231 breast -31.1% | RXF 393 renal -92.9% | SF-268 CNS -72.5% | SF-295 CNS -14.2% | SF-539 CNS -94.7% | UACC-257 melanoma -45.5% | M14 melanoma -76.6%

O=C(Nc1ccccc1O)c1ccc(CNc2ccnc(C(F)(F)F)c2)cc1
inactive: NCI-H23 lung 39.1% | NCI-H226 lung 68.9% | NCI-H322M lung 56.4% | HOP-62 NSCLC 60.3% | NCI-H460 lung 38.8% | HOP-92 NSCLC 78.2% | NCI-H522 lung 34.3% | A549/ATCC NSCLC 56.5% | 786-0 renal 45.4% | COLO 205 colon 112% | DU-145 prostate 59% | K-562 leukemia 18.2% | MALME-3M melanoma 22% | MDA-MB-231 breast 62.9% | RXF 393 renal 80.6% | SF-268 CNS 54.8% | SF-295 CNS 36% | SF-539 CNS 39.1% | UACC-257 melanoma 46.4% | M14 melanoma 34%

CCCCCCCCCCCCCCCCCCOc1ccccc1CC(=O)NCC[N+](C)(C)C
active: HOP-62 NSCLC 5.94% | HOP-92 NSCLC -5.43% | NCI-H522 lung 7.44% | COLO 205 colon -85.2% | RXF 393 renal -39.7%
inactive: NCI-H23 lung 51.6% | NCI-H226 lung 61.6% | NCI-H322M lung 66.9% | NCI-H460 lung 22.5% | A549/ATCC NSCLC 40.8% | 786-0 renal 16.2% | DU-145 prostate 44.3% | K-562 leukemia 25.9% | MALME-3M melanoma 78.8% | MDA-MB-231 breast 46.7% | SF-268 CNS 24.2% | SF-295 CNS 52.1% | SF-539 CNS 46.4% | UACC-257 melanoma 93.8% | M14 melanoma 33.7%

COCCn1cc(-c2nc(-c3cn(CCOC)c4ncccc34)cs2)c2cc(F)ccc21
inactive: NCI-H23 lung 53.5% | NCI-H226 lung 75.4% | NCI-H322M lung 46.9% | HOP-62 NSCLC 74.4% | NCI-H460 lung 49.7% | HOP-92 NSCLC 56.9% | NCI-H522 lung 33.3% | A549/ATCC NSCLC 53.7% | 786-0 renal 76.6% | COLO 205 colon 35.5% | DU-145 prostate 86.1% | K-562 leukemia 63.7% | MALME-3M melanoma 95.3% | MDA-MB-231 breast 44.9% | RXF 393 renal 86.5% | SF-268 CNS 91.6% | SF-295 CNS 74.7% | SF-539 CNS 76.1% | UACC-257 melanoma 69.5% | M14 melanoma 66.6%

CCCOC(=O)Nc1nc2ccc(SCC)cc2s1
inactive: NCI-H23 lung 91.9% | NCI-H226 lung 92.9% | NCI-H322M lung 99.3% | HOP-62 NSCLC 81.4% | NCI-H460 lung 79.6% | HOP-92 NSCLC 96.1% | NCI-H522 lung 65.6% | A549/ATCC NSCLC 80.5% | 786-0 renal 93.9% | COLO 205 colon 72.2% | DU-145 prostate 94.6% | K-562 leukemia 26.2% | MALME-3M melanoma 77.9% | MDA-MB-231 breast 82.9% | RXF 393 renal 95.8% | SF-268 CNS 92.8% | SF-295 CNS 80.8% | SF-539 CNS 80.9% | UACC-257 melanoma 96.4% | M14 melanoma 46.5%

O=C(O)c1cn(C2CC2)c2cc(N3CCN(C(=O)N4CCOCC4)CC3)c(F)cc2c1=O
inactive: NCI-H23 lung 99.5% | NCI-H226 lung 99.3% | NCI-H322M lung 104% | HOP-62 NSCLC 106% | NCI-H460 lung 115% | HOP-92 NSCLC 95.5% | NCI-H522 lung 89.9% | A549/ATCC NSCLC 108% | 786-0 renal 99.8% | COLO 205 colon 110% | DU-145 prostate 115% | K-562 leukemia 114% | MALME-3M melanoma 88.6% | MDA-MB-231 breast 104% | RXF 393 renal 94.6% | SF-268 CNS 97.9% | SF-295 CNS 106% | SF-539 CNS 102% | UACC-257 melanoma 98% | M14 melanoma 102%

Cc1cc2oc(/C=C/c3ccccc3)cc(=O)c2c(C)c1Cl
inactive: NCI-H23 lung 88.8% | NCI-H226 lung 103% | NCI-H322M lung 110% | HOP-62 NSCLC 103% | NCI-H460 lung 105% | HOP-92 NSCLC 97% | NCI-H522 lung 93.8% | A549/ATCC NSCLC 91.6% | 786-0 renal 93.2% | COLO 205 colon 104% | DU-145 prostate 103% | K-562 leukemia 118% | MALME-3M melanoma 94% | MDA-MB-231 breast 107% | RXF 393 renal 98% | SF-268 CNS 102% | SF-295 CNS 96.2% | SF-539 CNS 98.9% | UACC-257 melanoma 97% | M14 melanoma 108%

CNCC[C@H](Oc1cccc2ccccc12)c1cccs1
active: MDA-MB-231 breast 7.37%
inactive: NCI-H23 lung 80.6% | NCI-H226 lung 96.7% | NCI-H322M lung 98.2% | HOP-62 NSCLC 128% | NCI-H460 lung 104% | HOP-92 NSCLC 52.5% | NCI-H522 lung 81.4% | A549/ATCC NSCLC 96.4% | 786-0 renal 82.9% | COLO 205 colon 102% | DU-145 prostate 115% | K-562 leukemia 54.7% | MALME-3M melanoma 113% | RXF 393 renal 72.3% | SF-268 CNS 88.2% | SF-295 CNS 94.1% | SF-539 CNS 97.5% | UACC-257 melanoma 90.1% | M14 melanoma 104%

Cc1sc2nc(NCCN)[nH]c(=O)c2c1C
inactive: NCI-H23 lung 91% | NCI-H226 lung 84.8% | NCI-H322M lung 83.7% | HOP-62 NSCLC 99.8% | NCI-H460 lung 101% | HOP-92 NSCLC 87.7% | NCI-H522 lung 102% | A549/ATCC NSCLC 101% | 786-0 renal 84.2% | COLO 205 colon 77% | DU-145 prostate 96.7% | K-562 leukemia 103% | MALME-3M melanoma 82.1% | MDA-MB-231 breast 81.1% | RXF 393 renal 100% | SF-268 CNS 91.4% | SF-295 CNS 98% | SF-539 CNS 88.1% | UACC-257 melanoma 107% | M14 melanoma 85.1%

c1ccc2cc(Cn3cc(CSc4nc5ccccc5s4)nn3)ccc2c1
inactive: NCI-H23 lung 93.2% | NCI-H226 lung 83.8% | NCI-H322M lung 97.6% | HOP-62 NSCLC 85.7% | NCI-H460 lung 106% | HOP-92 NSCLC 98.7% | NCI-H522 lung 86.9% | A549/ATCC NSCLC 93.4% | 786-0 renal 101% | COLO 205 colon 102% | DU-145 prostate 109% | K-562 leukemia 97.4% | MALME-3M melanoma 97.7% | MDA-MB-231 breast 89.3% | RXF 393 renal 98.3% | SF-268 CNS 95.8% | SF-295 CNS 96.5% | SF-539 CNS 95.3% | UACC-257 melanoma 99.9% | M14 melanoma 99.4%

Cc1ccc2c(/C=C/C(=O)c3cc(CN4CCOCC4)c(O)c4nc(C)ccc34)cc(CN3CCOCC3)c(O)c2n1
inactive: NCI-H322M lung 17% | HOP-92 NSCLC 30.9% | A549/ATCC NSCLC 11.3% | MALME-3M melanoma 42.9% | MDA-MB-231 breast 11.5% | SF-268 CNS 13.2% | SF-295 CNS 23%
active: NCI-H23 lung -2.24% | NCI-H226 lung -13% | HOP-62 NSCLC -7.03% | NCI-H460 lung 7.83% | NCI-H522 lung -54.8% | 786-0 renal -31.9% | COLO 205 colon -25.8% | DU-145 prostate -55.9% | K-562 leukemia 1.93% | RXF 393 renal -74.5% | SF-539 CNS -29.4% | UACC-257 melanoma 7.95% | M14 melanoma -20.1%

O=CN1N=C(c2cccc(Nc3ccnc4cc(Cl)ccc34)c2)CC1c1ccc(Cl)cc1 (stereo not given)
active: NCI-H23 lung 1.81% | NCI-H522 lung -17.4% | COLO 205 colon -9.28% | RXF 393 renal -4.85%
inactive: NCI-H226 lung 59.4% | NCI-H322M lung 59.6% | HOP-62 NSCLC 24.2% | NCI-H460 lung 19.3% | HOP-92 NSCLC 21.9% | A549/ATCC NSCLC 34.3% | 786-0 renal 28.8% | DU-145 prostate 23.8% | K-562 leukemia 15.8% | MALME-3M melanoma 44.4% | MDA-MB-231 breast 30.2% | SF-268 CNS 37.1% | SF-295 CNS 11.7% | SF-539 CNS 19.2% | UACC-257 melanoma 52.8% | M14 melanoma 21.7%
